Source: PubChem BioAssay
PGE2 EP2 inh = human EP2 receptor antagonists, primary screen, TR-FRET cAMP, C6 glioma cells; 260,000 compounds, 0.52% hits; inhibition, % at 25 µM; C6 glioma cells expressing human EP2; cells stimulated with saturating PGE2; AID 1422, 2008;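 active = percent inhibition above 40 after rounding to a whole number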;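 also: rat C6 glioma host cells with rolipram phosphodiesterase inhibitor present; the protocol text gives 20 µM as final concentration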
p97 ATPase inh = inhibitors of human p97 ATPase, primary screen, biochemical; inhibition, % at 8 µM; recombinant p97 ATPase, Kinase-Glo ATP luminescence, 3 h; AID 1481, 2009; 220,000 compounds, 0.42% hits; Transitional endoplasmic reticulum ATPase (Homo sapiens), P55072; in the data active = inhibition above about 15%;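 also: 0% = DMSO vehicle and 100% = wells lacking enzyme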
Target sequence (P55072 whole entry, looked up): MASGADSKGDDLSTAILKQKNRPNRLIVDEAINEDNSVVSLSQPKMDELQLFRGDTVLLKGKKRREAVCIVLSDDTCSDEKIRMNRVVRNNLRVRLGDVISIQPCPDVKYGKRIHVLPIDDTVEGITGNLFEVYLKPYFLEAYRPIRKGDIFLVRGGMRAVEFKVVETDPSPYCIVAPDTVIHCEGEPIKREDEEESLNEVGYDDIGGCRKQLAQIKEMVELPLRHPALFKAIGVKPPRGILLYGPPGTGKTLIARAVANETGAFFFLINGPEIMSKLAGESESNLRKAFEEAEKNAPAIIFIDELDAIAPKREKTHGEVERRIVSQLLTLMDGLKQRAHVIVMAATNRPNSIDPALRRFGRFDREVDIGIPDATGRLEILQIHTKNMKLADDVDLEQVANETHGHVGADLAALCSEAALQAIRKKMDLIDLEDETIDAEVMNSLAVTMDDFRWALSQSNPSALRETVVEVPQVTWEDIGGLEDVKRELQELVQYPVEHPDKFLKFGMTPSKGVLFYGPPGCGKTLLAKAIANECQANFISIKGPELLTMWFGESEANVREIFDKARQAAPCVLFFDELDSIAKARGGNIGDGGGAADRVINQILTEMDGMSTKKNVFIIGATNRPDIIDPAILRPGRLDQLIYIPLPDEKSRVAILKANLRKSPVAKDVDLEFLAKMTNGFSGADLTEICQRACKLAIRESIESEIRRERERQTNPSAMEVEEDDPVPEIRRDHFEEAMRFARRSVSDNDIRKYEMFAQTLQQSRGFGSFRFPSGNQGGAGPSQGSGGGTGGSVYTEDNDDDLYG
Hck-Nef inh = inhibitors of Nef-activated human Hck kinase, primary screen, biochemical, Z-Lyte FRET, 384-well, Hck-YEEI; inhibition, % at 20 µM; Recombinant Hck-YEEI plus Nef, Z-Lyte FRET kinase assay; 220,000 compounds, 0.68% hits; Tyrosine-protein kinase HCK (Homo sapiens), P08631;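 active = Hck-Nef kinase inhibition above about 50%, limit read from the data; inactive = inhibition below that limit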;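 also: 0% = DMSO with Hck plus Nef and 100% = Hck alone without Nef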
EP2 mod = EP2 receptor modulators, cAMP readout, primary screen, cell-based, HTRF cAMP, PGE2 stimulation; EP2-expressing cells, cAMP HTRF FRET, PGE2 co-stimulation; induction, % at 25 µM; AID 940, 2007; 260,000 compounds, 0.83% hits; Prostaglandin E2 receptor EP2 subtype (Homo sapiens), P43116;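 active = compounds whose cAMP rise, as percent of the full-agonist control response, exceeds 60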;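 also: rat C6 glioma line stably carrying human EP2 under a CMV promoter; the protocol text gives 20 µM as final concentration; 100% = response of wells given 1 µM PGE2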
Arbovirus inh = antivirals against arbovirus infection, primary screen, cell-based, full library, 10K replicate subset. inhibition, % at 10 µM. AID 1251, 2008. arbovirus infection cell-based antiviral screen. 200,000 compounds, 0.37% hits; in the data active = inhibition above about 30%
p97 confirm = p97 ATPase inhibitors, retest, confirmation, biochemical; shares compounds with p97 ATPase inh; recombinant p97 ATPase, Kinase-Glo ATP luminescence; inhibition, % at 8 µM; 760 compounds, 44% hits; AID 1517, 2009;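 active = percent inhibition of p97 ATPase above a set limit, the primary screen's mean plus 3 SD, cut at about 15% in these data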;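 also: 0% = DMSO wells and 100% = wells lacking p97 protein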
An asterisk follows results filed as active; . = no result given. Shown are actives, neighbours in structure and some others; about 2.4% of the full set was active somewhere.

SMILES	PGE2 EP2 inh	p97 ATPase inh	Hck-Nef inh	EP2 mod	Arbovirus inh	p97 confirm
CCOc1ccc(NC(=O)c2ccc(NC(=S)NC3CCCCC3)cc2)cc1	5	15*	15	-41	-16	9
NS(=O)(=O)c1ccc(N/N=C/c2ccccc2C(=O)O)c([N+](=O)[O-])c1	2	1	-3	22	4	.
Cc1ccc(-c2nnc(NCc3nc4ccccc4[nH]3)c3ccccc23)cc1S(=O)(=O)N1CCOCC1	5	15*	22	0	-16	12
O=C(C[n+]1ccc2ccccc2c1)c1cccc2ccccc12	7	3	20	-27	6	.
CCOC(=O)C1Cc2ccccc2CN1 (stereo unspecified)	3	15*	2	-4	-3	6
C#CCOCCOCCOCCNc1nc(N2CCN(C(=O)[C@H]([C@@H](C)CC)n3cc([C@@H](N)Cc4ccc(O)cc4)nn3)CC2)nc(N2CCN(C(=O)[C@H]([C@@H](C)CC)n3cc([C@@H](N)CC(C)C)nn3)CC2)n1	7	18*	-8	2	-2	9
Cc1cc2n(n1)C(c1ccc3c(c1)OCO3)Nc1c(C)cccc1-2 (stereo unspecified)	14	0	1	44	12	.
CCc1nc2ccccc2n1CC(O)COc1ccccc1C (stereo unspecified)	13	.	.	-62	.	.
Cc1csc(NC(=O)CSc2nnc3c4ccccc4n(C)c3n2)n1	9	.	.	-22	.	.
NC(=O)C(=CNc1nc(-c2ccc(Cl)c(Cl)c2)cs1)C(N)=O	7	26*	2	-1	.	19*
Cc1cc(C)cc(-n2c(SCC(=O)N3CCCC3)nnc2-c2ccccn2)c1	4	.	.	-40	.	.
CCOc1cc(NC(=O)c2cccs2)c(OCC)cc1NC(=O)c1cccs1	8	.	.	3	.	.
O=C(Nc1cccc(NC(=O)c2cccs2)c1)c1ccc([N+](=O)[O-])o1	23	18*	26	-43	.	25*
O=C(O)c1cccc(O)c1O	11	.	.	.	.	.
N#Cc1c(-c2cccs2)cc(-c2cccs2)[nH]c1=O	28	16*	109*	16	.	15*
COCCn1c(C)cc(C(=O)CSc2nc3ccccc3c(=O)[nH]2)c1C	4	3	0	-53	-1	.
COc1ccc(NC(=O)C(Cl)=C(Cl)Cl)cn1	1	28*	10	-9	1	35*
CCOC(=O)NC(=O)CSc1nc2ccccc2[nH]1	4	16*	17	-9	-1	6
CC(C)=CCC1=C(OCC(=O)O)C(=O)c2ccccc2C1=O	21	32*	25	-12	.	29*
O=C(CSc1ccc(F)cc1)Nc1ccccc1Br	7	15*	14	1	-8	4
COc1ccccc1-c1cccc(CNc2ccc3c(c2)oc(=O)n3C)c1	7	.	.	13	.	.
Cc1cc(OC(=O)c2ccc(S(=O)(=O)N3CCCCC3)cc2)c([N+](=O)[O-])c(=O)[nH]1	2	15*	10	8	14	4
C=CCNC(=O)CSc1nnc2c3cc(OC)ccc3n(C)c2n1	11	.	.	-270	.	.
Oc1ccc2ccccc2c1C=NC12CN3CCN(CN(C3)C1)C2	10	20*	5	-15	23	21*
CCOc1cc(/C=C2\C(=O)N(CCC#N)N=C2C)ccc1OCC(N)=O	0	17*	28	-12	3	6
SMILES	PGE2 EP2 inh	p97 ATPase inh	Hck-Nef inh	EP2 mod	Arbovirus inh	p97 confirm
CSc1nnc2n(Cc3ccccc3)c(=O)c3c4c(sc3n12)COC(C(C)C)C4 (stereo unspecified)	.	2	-1	45	-4	.
O=C(Nc1sc2c(c1C(=O)O)CCC2)c1ccccc1	15	3	1	-36	28	.
CCOC(=O)CSc1nnc(-c2ccccc2O)n1-c1ccccc1OC	13	.	.	15	.	.
CCOCc1c(C(=O)NC2=Nc3ccccc3NC(CC)=C2C(=O)OCC)oc2ccccc12	11	-5	22	39	-9	.
CC(=O)c1cnc2cc(C(=O)NC3(c4ccccc4F)CCCC3)nn2c1C	10	.	.	-16	.	.
CC1(C)Cc2c(C#N)c(N)sc(=S)c2CO1	37	1	10	24	0	.
CCOc1cc(C)c(C2C(C#N)=C(N)Oc3n[nH]c(C)c32)cc1C(C)C (stereo unspecified)	21	.	.	-50	.	.
C/C(=N\NC(=O)c1cccc(F)c1)c1ccc(Br)s1	6	19*	0	1	-27	2
COc1ccccc1NC(=O)C1CCN(C(=O)c2ccccc2Cl)CC1	7	.	.	-37	.	.
CCC(=O)c1ccc(-c2ccccc2)cc1	12	7	1	-7	-2	.
O=C1NC2(CCN(C(=O)CSc3ccncc3)CC2)Oc2ccccc21	.	.	.	-35	.	.
CCOC(=O)c1c(C)nc2sc3c(c2c1-c1ccc(OC)cc1)NC(c1ccccc1)NC3=O (stereo unspecified)	9	2	1	52	-1	.
COc1cccc(-n2c(SCc3cc(=O)oc4cc(O)c(O)cc34)nc3ccccc3c2=O)c1	8	40*	74*	16	8	40*
O=C(Oc1cccc(Nc2ncnc3ccccc23)c1)c1ccccc1Cl	18	16*	31	-18	-3	25*
COc1ccc(OC)c(Nc2nc(N)nc(CCl)n2)c1	9	25*	21	-21	.	25*
COc1cc(C(=O)N2CCC(O)(c3ccccn3)CC2)cc(OC)c1OC	.	.	.	6	.	.
CC1=NN(c2ccc(Cl)c(C(=O)O)c2)C(=O)C1	1	34*	4	18	-5	6
O=C1NC(=Nc2ccc(O)cc2)S/C1=C\C=C\c1ccco1	23	36*	94*	-42	.	31*
CC#CC#Cc1cccc(=O)o1	3	29*	31	9	.	23*
Cn1c(N2CCC(C(=O)NCc3ccncc3)CC2)nc2ccccc21	.	.	.	-11	.	.
Cn1c2ccccc2c(=O)c2c(=O)n(Cc3ccco3)c(-c3ccc(Cl)cc3Cl)nc21	6	33*	37	8	.	24*
O=C(CCc1ccccc1)NC(c1cccs1)c1cc(Cl)c2cccnc2c1O (stereo unspecified)	5	19*	10	22	-28	8
CCOc1ccc(CC(=O)N2CCC(c3nc(-c4cccnc4)n[nH]3)CC2)cc1	8	.	.	3	.	.
